Results from the supplement of paper PMC7156485.
± gives the standard deviation of the averaged measurements.

Key:
Settings in all cases: concentration: 10 µM; 24 h
HCC1569 [1] = assay: cell number relative to DMSO (% of DMSO); higher = more cells (less growth inhibition / toxicity)
How it was run: (§1)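 Using 384-well plates with 800 cells per well in RPMI plus 10% FBS, HCC1569 and TDF cells were exposed to compounds at 10 µM, in triplicate, for 24 h at 37 °C. Imaging of six fields per well at ×10 followed H1.0 and DAPI staining. The reported quantity, H1.0 nuclear intensity or cell number, is a median of replicates given as percent of the plate control, and HCC1569 values were smoothed for positional effects.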

TDF [2] = assay: as above
How it was run: as §1

TDF [3] = assay: H1.0 immunofluorescence intensity relative to DMSO (% of DMSO); higher = stronger H1.0 induction, active = 120 or more
How it was run: as §1

HCC1569 [4] = assay: H1.0 immunofluorescence intensity relative to DMSO (% of DMSO); higher = stronger H1.0 induction, active = 140 or more
How it was run: as §1
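Wherever H1.0 immunofluorescence intensity relative to DMSO is given: TDF is a line of transformed human dermal fibroblasts of mesenchymal origin.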
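Wherever cell number relative to DMSO is given: TDF denotes transformed human dermal fibroblasts of mesenchymal origin.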

| SMILES | cell number (HCC1569 [1]) | cell number (TDF [2]) | H1.0 immunofluorescence intensity (TDF [3]) | H1.0 immunofluorescence intensity (HCC1569 [4]) |
| --- | --- | --- | --- | --- |
| CCCCCCCCCC(=O)NC(CN1CCOCC1)C(O)c1ccccc1 (racemic) | 99.8 | 93.9 | 96.7 (inactive) | 106 (inactive) |
| CCC=CCC=CCC=CCC=CCC=CCCC(=O)OC(COCCCCCCCCCCCCCCCC)COP(=O)([O-])OCC[N+](C)(C)C (stereo unspecified) | 105 | 107 | 94.3 (inactive) | 99.4 (inactive) |
| CCCCC=CCCCCCCCC(=O)O [9(Z)-Tetradecenoic acid] | 98.2 | 105 | 104 (inactive) | 99.8 (inactive) |
| c1ccc(C(OC2CCN(CCCc3nn[nH]n3)CC2)c2ccccc2)cc1 [4-(benzhydryloxy)-1-[3-(1H-tetraazol-5-yl)propyl]piperidine] | 104 | 102 | 92.8 (inactive) | 107 (inactive) |
| N#CC(=Cc1ccc(O)cc1)C(N)=C(C#N)C#N | 99 | 96.7 | 95.4 (inactive) | 110 (inactive) |
| C=C1C(=O)OC2C1CCC(=C)C1CCC(=C)C12 (stereo unspecified) [Dehydrocostus lactone] | 83.9 | 64.3 | 110 (inactive) | 103 (inactive) |
| CCCCCC(O)C=CC1C(O)CC(O)C1CC=CCCCC(=O)O (stereo unspecified) [Dinoprost] | 100 | 106 | 93.2 (inactive) | 109 (inactive) |
| O=C(NO)c1cccc(C(=O)NCCc2ccccc2)c1 [N1-hydroxy-N3-phenethylisophthalamide] | 105 | 88 | 90.4 (inactive) | 101 (inactive) |
| Cc1ccccc1N1CCN(S(=O)(=O)CC23CCC(CC2NC(=O)C(N)CCS(C)(=O)=O)C3(C)C)CC1.Cl (stereo unspecified) | 101 | 104 | 94.1 (inactive) | 99 (inactive) |
| NC(N)=NCCC[C@H](N)C(=O)O [L-Arginine] | 102 | 107 | 93.7 (inactive) | 98.6 (inactive) |
| c1ccc(-c2ccc(C(c3ccccc3)n3ccnc3)cc2)cc1 (stereo unspecified) [Bifonazole] | 101 | 98.2 | 86.2 (inactive) | 122 (inactive) |
| Cc1[nH]c2ccccc2c1C1=C(NCCc2ccc(F)cc2)C(=O)N(C)C1=O | 82.4 | 59 | 137 (active) | 113 (inactive) |
| O=C1CCc2ccc(OCCCCN3CCN(c4cccc(Cl)c4Cl)CC3)cc2N1 [Aripiprazole] | 95.5 | 97 | 96.2 (inactive) | 126 (inactive) |
| Cn1c(NCCN(CCO)CCCc2ccc([N+](=O)[O-])cc2)cc(=O)n(C)c1=O [Nifekalant] | 101 | 99.4 | 96.3 (inactive) | 100 (inactive) |
| Nc1c(Br)cc(Br)cc1CNC1CCC(O)CC1 (stereo unspecified) [Ambroxol] | 104 ± 5.2 | 109 ± 5.6 | 100 (inactive) | 103 (inactive) |
| O=c1[nH]c2cc(C(F)(F)F)ccc2n1-c1cc(C(F)(F)F)ccc1O | 101 | 95.9 | 96.6 (inactive) | 98.4 (inactive) |
| O=C(C=Cc1ccc(O)c(O)c1)OC(Cc1ccc(O)c(O)c1)C(=O)O (stereo unspecified) [Rosmarinic acid] | 104 ± 2.8 | 101 ± 6.3 | 97.7 (inactive) | 98.7 (inactive) |
| CCN(Cc1ccccc1)C(=O)Cn1c(=O)n(C)c2cnc(-c3ccccc3)nc21 | 75.1 | 17.6 | 156 (active) | 123 (inactive) |
| N#CC(=Cc1ccc(O)c(O)c1)C(=O)NCCCNC(=O)C(C#N)=Cc1ccc(O)c(O)c1 [Tyrphostin AG 537] | 101 | 101 | 94 (inactive) | 99.6 (inactive) |
| Cl.N=C(N=C(N)N)N1CCOCC1 [Moroxydine.HCl] | 106 | 120 | 98.7 (inactive) | 88.6 (inactive) |
| Cn1c(=O)c2[nH]c(-c3ccccc3)nc2n(C)c1=O [1,3-Dimethyl-8-phenylxanthine] | 105 | 110 | 88 (inactive) | 92 (inactive) |
| COc1cc2c(c(OC)c1OC)-c1ccc(OC)c(=O)cc1C(NC=O)CC2 (stereo unspecified) [N-Formyl-Deacetylcolchicine] | 98.9 | 92.9 | 91.7 (inactive) | 81.9 (inactive) |
| CN1CCCC1CCOC(C)(c1ccccc1)c1ccc(Cl)cc1 (stereo unspecified) [Clemastine] | 99.4 | 97.3 | 102 (inactive) | 112 (inactive) |
| CCCS(=O)c1ccc2nc(NC(=O)OC)[nH]c2c1 (stereo unspecified) [Ricobendazole] | 98.4 | 81.6 | 114 (inactive) | 109 (inactive) |
